HTT promoter inh: Primary qHTS for Identification of Small Molecule Inhibitors of Huntingtin Promoter Activity; 0.93% of 48,000 active; HEK293 HTT promoter firefly luciferase reporter, 24 h; Potency, µM (top dose mostly 57.5 µM), without a hit: at the top dose activity change, negative = inhibition, actives largely listed as inhibitors; AID 1508623, 2021; also: nearly all actives have a fitted effect of over 50% in size
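Firefly luciferase readout (Dual-Glo, 10 min RT) after 24 h, 37 °C compound exposure (final up to 57.5 uM) of HEK293 reporter cells cultured 24 h beforehand; PTC124 at 50 uM final as control inhibitor; activity scaled vehicle 0%, zero RLU -100%.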
PMP22 txn prim: Cell-based coincidence reporter assay to measure PMP22 gene transcription in S16 Pmp22-F2sN cells - Primary screen; S16 Pmp22-F2sN Schwann cells, FLuc/NLuc coincidence luminescence, 24 h; Potency, µM (titrated, usually from 57.5 µM), for inactives: at the highest dose activity change, negative = inhibition, hits mostly inhibitors; 2% of 43,000 active; AID 1508649, 2021; active = clear falling dose curves in both reporters; inconclusive = both reporters move, but less clearly or upward; inactive = either reporter flat; the % is the NLuc reporter signal; also: % is scaled to controls: 0 for no effect and ±100 for the full control effect
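S16(c9) Schwann cells with FLuc/NLuc coincidence reporter in the Pmp22 3' UTR; compounds pin-transferred, 24 h at 37C. Dual-luciferase read: FLuc first, then NLuc after Stop&Glo, each 10 min at room temperature.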
FH mod: Identification of activators of human fumarate hydratase by quantitative high-throughput screening; Fumarate hydratase, mitochondrial (Homo sapiens), P07954; 0.22% of 54,000 active; FH coupled MDH/diaphorase resazurin fluorescence, 15 min; Potency, µM (titrated, usually from 79.9 µM), for inactives: at the top dose activity change, negative = inhibition, actives largely listed as inhibitors; also: % is scaled to controls: 0 for no effect and ±100 for the full control effect; the screen sought activators but most active calls are inhibition curves; nearly all actives have a fitted effect of over 45% in size
Target sequence (P07954 whole entry, looked up): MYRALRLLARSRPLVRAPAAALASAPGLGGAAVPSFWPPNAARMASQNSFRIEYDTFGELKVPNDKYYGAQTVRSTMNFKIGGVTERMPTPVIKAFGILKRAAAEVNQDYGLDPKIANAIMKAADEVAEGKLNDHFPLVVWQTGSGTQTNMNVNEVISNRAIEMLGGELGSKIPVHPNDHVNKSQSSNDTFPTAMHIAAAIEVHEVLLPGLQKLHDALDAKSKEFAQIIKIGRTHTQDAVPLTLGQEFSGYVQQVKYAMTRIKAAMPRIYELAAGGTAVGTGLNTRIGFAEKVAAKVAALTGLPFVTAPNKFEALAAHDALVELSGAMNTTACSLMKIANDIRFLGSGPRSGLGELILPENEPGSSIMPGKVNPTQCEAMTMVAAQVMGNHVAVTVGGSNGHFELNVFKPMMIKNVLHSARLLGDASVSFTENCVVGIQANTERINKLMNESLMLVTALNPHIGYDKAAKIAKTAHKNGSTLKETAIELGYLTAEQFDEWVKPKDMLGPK
mTORC1 inh: Acumen qHTS Assay for Inhibitors of the mTORC1 Signaling Pathway in MEF (Tsc2-/-, p53-/-) Cells: Sytravon; Tsc2-/- p53-/- MEF, phospho-rpS6 immunofluorescence/PI, 24 h; Potency, µM (top dose mostly 38.3 µM), for the others: top-dose activity change, negative = inhibition, actives largely listed as inhibitors; 0.78% of 44,000 active;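 also: plate controls were DMSO for no effect and rapamycin for full effect; nearly all actives have a fitted effect of over 50% in size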
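Tsc2-/-, p53-/- MEFs (empty-vector stable line) in DMEM + 10% FBS were treated with compounds 24 h at 37 degree Celsius, fixed, and immunostained for phospho-rpS6 (Alexa-488) with propidium iodide counterstain. Laser-scanning cytometry gave % positive cells, normalized against 7.5 nM rapamycin and DMSO.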
S16 F2sN tox: Cell viability qHTS assay in S16 Pmp22-F2sN cells; 0.48% of 43,000 active; Potency, µM (highest dose often 57.5 µM), inactives show at the highest dose activity change, negative = cytotoxicity, usual class: cytotoxic; S16 Pmp22-F2sN Schwann cells (luciferase reporters placed in the Pmp22 gene) viability, CellTiter-Glo, 24 h; also: % is scaled to controls: 0 for no effect and ±100 for the full control effect; nearly all actives have a fitted effect of over 65% in size
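Luminescence from CellTiter-Glo, read by CCD camera after a 15 min room-temperature incubation, served as the viability signal. Reporter Schwann cells (S16 Pmp22-F2sN) had been treated with pin-transferred compounds for 24 h at 37C.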
HTT-AS act: Primary qHTS for Identification of Small Molecule Activators of Huntingtin-Antisense Promoter Activity; HEK293 HTT-AS promoter firefly luciferase reporter, 24 h; response scale: percent change from vehicle, -100% = no light; Potency, µM (titrated, usually from 57.5 µM), inactives show at the top dose activity change, positive = activation, actives largely listed as activators; 0.24% of 48,000 active; also: nearly all actives have a fitted effect of over 55% in size
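Firefly luciferase readout (Dual-Glo, 10 min RT) after 24 h, 37 °C compound exposure (final up to 57.5 uM) of HEK293 reporter cells cultured 24 h beforehand; PTC124 at 50 uM final as control inhibitor; activity scaled vehicle 0%, zero RLU -100%.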
* hit, by the source's call; ? = inconclusive; / = no result shown; ! = not confirmed by another sample; [ ] = remark or other dose. Compounds with a hit are over-represented: about 3.3% of the library has one in this group of screens. Unless noted, calls follow the shape of the dose curve; as a rule, active = well fitted curve in the direction sought with a large enough effect; inconclusive = small, poorly fitted or top-dose-only effect, or another doubt; inactive = no such curve, though single readings can be large; an effect the other way counts as inactive or inconclusive. Potency is read from the fitted curve at half-maximal effect.

SMILES	HTT promoter inh	PMP22 txn prim	FH mod	mTORC1 inh	S16 F2sN tox	HTT-AS act
CC(C)c1ccc(NC(=O)Cn2c(=O)oc3cc(S(=O)(=O)N4CCCC4)ccc32)cc1	14µM*	?	-22%	0%	-15%	-48%
COc1ccccc1NC(=O)c1c(NCc2ccc(C)o2)sc2c1CCCCC2	8%	14µM*	-20%	?	5%	4%
CCn1c(=N)n(CCOc2ccc(Br)cc2)c2ccccc21	?	?	-5%	13µM*	?	-33%
Cc1cccc(OCC(=O)Nc2ccc3c(c2)N(C)C(=O)c2ccccc2S3)c1	?	?	-18%	-13%	?	-32%
COC(=O)c1ccc(Nc2nnc(-c3ccc(C)c(S(=O)(=O)N4CCN(C)CC4)c3)c3ccccc23)cc1	8%	-44%	?	21µM*	?	5%
COc1c(C(CC(C)C)OC(C)=O)ccc(Oc2c(O)cc(C)cc2/C=C/C(C)=O)c1C(=O)O (centres undefined)	/	/	-15%[53.3 µM]	/	/	/
COC(=O)[C@]1(C)CCC[C@@]2(C)[C@@H]3CC[C@@H]4C[C@@]3(CC[C@@H]21)C[C@H]4C(=O)O	/	/	7%[53.3 µM]	/	/	/
C/C=C/C[C@@H](C)[C@@H](O)[C@H]1C(=O)N[C@@H](CC)C(=O)N(C)CC(=O)N(C)[C@@H](CC(C)C)C(=O)N[C@@H](C(C)C)C(=O)N(C)[C@@H](CC(C)C)C(=O)N[C@@H](C)C(=O)N[C@H](C)C(=O)N(C)[C@@H](CC(C)C)C(=O)N(C)[C@@H](CC(C)C)C(=O)N(C)[C@H](C(C)C)C(=O)N1C	/	/	-10%[53.3 µM]	/	/	/
Cc1ccc(C)c(NC(=O)c2ccc3c(c2)CCCN3S(C)(=O)=O)c1	34%	?	-4%	-2%	10%	7.9µM*
CCN(CC)CCCNc1sc(S(=O)(=O)c2ccccc2)nc1S(=O)(=O)c1ccc(Cl)cc1	-4%	?	-27%	9.3µM*	?	-6%
CCOc1ccc(-c2cn3c(n2)sc2cc(C(=O)NCCCN4CCCCC4)ccc23)cc1	?	14µM*	0%	2%	7.1µM*	-18%
Cc1cc(C)c2oc(-c3cccc(NC(=O)COc4ccc([N+](=O)[O-])cc4)c3)nc2c1	-26%	?	3%	21µM*	-19%	-28%
Cc1ccc(-c2nc3cccnc3s2)cc1NC(=O)C(C)C	3%	?	-5%	0%	-3%	-1%
Cc1ccc(C)c(Nc2cc(C(=O)NCCCN(C)C3CCCCC3)c3ccccc3n2)c1	?	?	2%	?	?	-21%
CC(C)C[C@@H](N)C(=O)N[C@H]1C(=O)N[C@@H](CC(N)=O)C(=O)N[C@H]2C(=O)N[C@H]3C(=O)N[C@H](C(=O)N[C@H](C(=O)O)c4cc(O)cc(O)c4-c4cc3ccc4O)[C@H](O)c3ccc(c(Cl)c3)Oc3cc2cc(c3O[C@@H]2O[C@H](CO)[C@@H](O)[C@H](O)[C@H]2O[C@H]2C[C@](C)(N)[C@H](O)[C@H](C)O2)Oc2ccc(cc2Cl)[C@H]1O	/	/	7%[53.3 µM]	/	/	/
Cc1ccc(C)n1-c1nnc(N2CCCC(C(=O)NCc3ccccc3)C2)s1 (centres undefined)	-4%	?	-10%	-12%	-7%	4%
C=C1C(=O)OC2/C=C(\COC(C)=O)CC/C=C(\C=O)CC(OC(=O)C(C)CC)C12 (centres undefined)	/	/	-1%[53.3 µM]	/	/	/
C[n+]1cc2c3c(ccc2c2ccc4cc5c(cc4c21)OCO5)OCO3	2.8µM*	/	16µM*!	/	/	-93%[25.1 µM]
CC(=O)N1c2ccc(S(=O)(=O)NCC3CCC(C(=O)Nc4ccc(F)cc4)CC3)cc2CC1C (centres undefined)	?	?	6%	-8%	14µM*	-33%
O=C(Nc1cccc(C(F)(F)F)c1)Nc1cc(S(=O)(=O)NC2CC2)ccc1-c1ccsc1	?	/	19µM*!	/	/	-18%
CCCCCn1c(=O)[nH]c2cc(C(=O)NCc3ccc(Cl)cc3)ccc2c1=O	0%	-1%	4%	5%	2%	-10%
COc1ccc(C)cc1NC(=O)CCNS(=O)(=O)c1cccc2nonc12	-2%	-1%	-4%	21µM*	12%	0%
Cc1cccc(N(C)C(CNS(=O)(=O)c2ccccc2)c2ccccc2)c1 (centres undefined)	?	?	-23%	-4%	16%	-31%
Cc1ccc(C)c(NC(=O)c2ccc3c(c2)CCN3S(C)(=O)=O)c1	-1%	-3%	0%	-2%	7%	-3%
Cc1ccc(Nc2sc(C(=O)c3ccccc3)c(N)c2C(=O)Nc2ccc(Cl)cc2)cc1	?	?	-10%	-8%	?	-36%
SMILES	HTT promoter inh	PMP22 txn prim	FH mod	mTORC1 inh	S16 F2sN tox	HTT-AS act
COc1ccc(C)cc1NC(=O)C(Cc1ccccc1)NS(=O)(=O)c1ccc(Br)s1 (centres undefined)	-9%	?	8%	6.6µM*	1%	-19%
Cc1cc(NCc2ccc(Cl)cc2)n2cnnc2n1	25µM*	?	16%	-16%	?	-70%
COc1ccc(/C=C(\C#N)c2nc(-c3cc4c(ccc5ccccc54)oc3=O)cs2)cc1O	8%	8.9µM*	0%	4%	?	-2%
Cc1ccc(NC(=O)c2oc3c(c2C)-c2[nH]ncc2CC3)c(Cl)c1	74%	-18%	-37%	-2%	-7%	2.2µM*
COc1ccc(/C=C/C(=O)Nc2ccccc2C(=O)O)cc1OC	/	/	-7%	/	/	/
COc1ccc(Oc2cc(C)c(-c3csc(NC(=O)c4ccncc4)n3)c(C)c2)cc1	/	/	-16%	/	/	/

Bioassay records (PubChem BioAssay)
